Measured values as given in PubChem BioAssay (Tox21).
Records with an inconclusive call do not appear. Active and inactive are the calls of the source. Unless noted, calls come from the whole dose curve; as a rule, active = well fitted curve in the direction sought with a large enough effect in the repeat runs; inconclusive = weak or mixed curves; inactive = no such curve, though single readings can be large; an effect the other way counts as inactive or inconclusive.

What was measured:
[1] = A CellTox Green Cytotoxicity Assay to monitor cytotoxicity in HepG2 cells - 0 hour (AID 1224882); note: nearly all actives have a fitted effect of over 35% in size
Method in brief: (§1)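 First, HepG2 cells (600/well) mixed with reagent were plated; second, after 5 h at 37 C they received compounds via pintool; third, fluorescence was measured at 0 h through 40 h at 8 h intervals.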

[2] = A CellTox Green Cytotoxicity Assay to monitor cytotoxicity in HepG2 cells - 32 hour (AID 1224883); note: nearly all actives have a fitted effect of over 50% in size
Method in brief: as §1

[3] = A CellTox Green Cytotoxicity Assay to monitor cytotoxicity in HEK293 cells - 8 hour (AID 1224884); note: nearly all actives have a fitted effect of over 35% in size
Method in brief: (§2)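 Dead-cell fluorescence measured kinetically: asymmetric cyanine dye, HEK293, 600 cells/well, 5 h settle, 23 nL cpd/DMSO, 37 C, reads 0–40 h every 8 h.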

[4] = qHTS RealTime-Glo MT Cell Viability Assay in HEK293 cells - 24 hour (AID 1224886); note: nearly all actives have a fitted effect of over 50% in size; note: potency is the fitted concentration of half-maximal effect; for activity change, negative = cytotoxicity: top concentration of the series differs between compounds
Method in brief: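 Quantitative high-throughput screen of the Tox21 10K library in HEK293: cells and RealTime-Glo reagents plated together, compound added at 5 h, luminescence monitored through 40 h at 37 C.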

[5] = qHTS RealTime-Glo MT Cell Viability Assay in HEK293 cells - 8 hour (AID 1224887); note: nearly all actives have a fitted effect of over 50% in size; note: potency is the fitted concentration of half-maximal effect; for activity change, negative = cytotoxicity: top concentration of the series differs between compounds
Method in brief: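 600 HEK293 cells per well, dispensed already mixed with RealTime-Glo MT reagents. Compound dosing came 5 h later. The same wells were read for luminescence at 0, 8, 16, 24, 32 and 40 h of exposure at 37 C.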

[6] = A CellTox Green Cytotoxicity Assay to monitor cytotoxicity in HEK293 cells - 16 hour (AID 1224888); note: nearly all actives have a fitted effect of over 35% in size
Method in brief: as §2

[7] = qHTS RealTime-Glo MT Cell Viability Assay in HepG2 cells - 0 hour (AID 1224889); note: nearly all actives have a fitted effect of over 50% in size
Method in brief: (§3)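 Compound treatment began 5 h after plating HepG2 cells (600/well) with NanoLuc luciferase and prosubstrate. Plates stayed at 37 C for 40 h; luminescence was captured at six time points, 0 h through 40 h.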

[8] = A CellTox Green Cytotoxicity Assay to monitor cytotoxicity in HepG2 cells - 8 hour (AID 1224890); note: nearly all actives have a fitted effect of over 45% in size
Method in brief: as §1

[9] = qHTS assay to identify small molecule antagonists of the estrogen receptor alpha (ER-alpha) signaling pathway using the BG1 cell line in the presence of 0.1 nM 17-beta-estradiol - cell viability counter screen (AID 1259241); note: nearly all actives have a fitted effect of over 40% in size
Method in brief: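 VM7Luc4E2 cells (endogenous ER-alpha, 4×ERE-luciferase), hormone-starved 5 days in charcoal-stripped FBS, were treated with compounds plus 0.1 nM 17beta-estradiol for 22 hr at 37C; viability read in same wells as CellTiter-Fluor live-cell protease fluorescence.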

[10] = qHTS assay to identify small molecule antagonists of the androgen receptor (AR) signaling pathway using the MDA cell line in the presence of 0.5 nM R1881 - cell viability counter screen (AID 1259242); note: nearly all actives have a fitted effect of over 45% in size
Method in brief: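 qHTS format. MDA-kb2 (MMTV-luc, AR/GR responsive) + cpd + 0.5 nM R1881 final, 16 hr 37C/0% CO2 → CellTiter-Fluor 30 min → fluorescence intensity.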

[11] = qHTS assay to identify small molecule phospholipidosis (PLD) inducers (AID 1259344; active = well fitted curve in the direction sought with a large enough effect; an effect the other way counts as inactive or inconclusive)
Method in brief: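 Cells (HepG2, 900 per well) attach for 4 h, receive LipidTOX Red and compound together, incubate 24 h at 37 C, are fixed 30 min with paraformaldehyde/Hoechst, then imaged at one site per well.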

[12] = qHTS assay to identify small molecule HDAC inhibitors (AID 1259364);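 note: wild-type HCT-116 cells with endogenous class I/II HDAC activity; top concentration of the series differs between compounds; nearly all actives have a fitted effect of over 45% in size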
Method in brief: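 Quantitative high-throughput format: overnight-seeded HCT-116 cells got compounds for 2 hr at 37C; HDAC-Glo I/II reagent added, 30 min RT, luminescence measured.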

[13] = qHTS assay to identify small molecule HDAC inhibitors - cell viability counter screen (AID 1259365)
Method in brief: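 Wild-type HCT-116 cells were seeded at 1,500 per well, incubated overnight at 37 C, then exposed to compounds in DMSO for 2hr. Viability was read by CellTiter-Glo luminescence after 30min at room temperature.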

[14] = qHTS assay to identify small molecule agonists of the sonic hedgehog signaling (Shh) pathway - cell viability counter screen (AID 1259366); note: nearly all actives have a fitted effect of over 50% in size
Method in brief: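 NIH/3T3-derived 3T3 Gli1-Luc cells (stable Gli1-responsive firefly luciferase reporter) were seeded, rested 4 hr at 37 C/5% CO2, then exposed to compounds in DMSO for 24 hr; viability was read by CellTiter-Fluor fluorescence in the same wells.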

[15] = qHTS assay to identify small molecule antagonists of the sonic hedgehog signaling (Shh) pathway - cell viability counter screen (AID 1259367); note: nearly all actives have a fitted effect of over 55% in size
Method in brief: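 Cytotoxicity was assessed in parallel with Shh reporter activity by measuring live-cell protease fluorescence (CellTiter-Fluor) in NIH/3T3 cells stably carrying Gli1-Luc, treated with compound under conditioned medium stimulation for 23 hr plus 1 hr reagent incubation.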

[16] = qHTS assay to identify small molecule antagonists of the sonic hedgehog signaling (Shh) pathway (AID 1259369; calls by dose curve; note: nearly all actives have a fitted effect of over 45% in size; note: potency is the fitted concentration of half-maximal effect)
Method in brief: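 Stable Gli1-Luc reporter NIH/3T3 clone; quantitative HTS in stimulated mode with conditioned medium. Luminescence measured after 24hr compound treatment at 37 C.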

[17] = target: Androgen receptor (Homo sapiens) (UniProt P10275); experiment: qHTS assay to identify small molecule antagonists of the androgen receptor (AR) signaling pathway using the MDA cell line in the presence of 0.5 nM R1881 (AID 1259243); note: nearly all actives have a fitted effect of over 50% in size
Chain of Androgen receptor (Homo sapiens) (P10275 whole entry, looked up): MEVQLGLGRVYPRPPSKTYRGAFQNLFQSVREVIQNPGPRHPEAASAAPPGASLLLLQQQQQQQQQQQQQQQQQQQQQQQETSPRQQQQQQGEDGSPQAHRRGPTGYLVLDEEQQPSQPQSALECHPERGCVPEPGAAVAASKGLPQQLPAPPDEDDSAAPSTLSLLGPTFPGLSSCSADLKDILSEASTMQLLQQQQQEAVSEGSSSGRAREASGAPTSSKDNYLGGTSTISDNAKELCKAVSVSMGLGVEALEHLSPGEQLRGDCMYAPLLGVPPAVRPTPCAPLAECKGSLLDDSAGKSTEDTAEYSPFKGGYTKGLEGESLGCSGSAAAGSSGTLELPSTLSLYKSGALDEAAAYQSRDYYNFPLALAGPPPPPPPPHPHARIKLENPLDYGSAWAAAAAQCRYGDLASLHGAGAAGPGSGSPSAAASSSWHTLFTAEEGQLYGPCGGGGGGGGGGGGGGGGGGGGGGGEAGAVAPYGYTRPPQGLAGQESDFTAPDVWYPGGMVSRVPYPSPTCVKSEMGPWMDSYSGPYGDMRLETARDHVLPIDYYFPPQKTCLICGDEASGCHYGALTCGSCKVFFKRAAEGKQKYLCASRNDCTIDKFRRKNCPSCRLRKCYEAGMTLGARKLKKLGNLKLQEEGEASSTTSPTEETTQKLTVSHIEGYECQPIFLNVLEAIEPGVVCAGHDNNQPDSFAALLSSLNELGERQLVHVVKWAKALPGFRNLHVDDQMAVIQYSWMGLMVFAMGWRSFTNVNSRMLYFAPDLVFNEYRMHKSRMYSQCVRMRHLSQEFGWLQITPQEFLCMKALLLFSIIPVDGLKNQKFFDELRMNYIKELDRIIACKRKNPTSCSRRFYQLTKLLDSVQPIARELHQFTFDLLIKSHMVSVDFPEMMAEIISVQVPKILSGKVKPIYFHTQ
Method in brief: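 Antagonist mode quantitative HTS in MDA-kb2 MMTV-luciferase cells, agonist R1881 at 0.5 nM final, 16 hr exposure at 37C and 0% CO2, luminescent detection.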

[18] = qHTS assay to identify small molecule agonists of the sonic hedgehog signaling (Shh) pathway (AID 1259368; calls by dose curve; note: series mostly up to about 92 µM; nearly all actives have a fitted effect of over 15% in size)
Method in brief: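 Quantitative high-throughput format using a Gli1-driven firefly luciferase reporter line derived from NIH/3T3 cells. After a 24 hr compound treatment at 37 C and 5% CO2, luminescence reported Gli1 response element activity.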

[19] = target: Estrogen receptor (Homo sapiens) (UniProt P03372); experiment: qHTS assay to identify small molecule antagonists of the estrogen receptor alpha (ER-alpha) signaling pathway using the BG1 cell line in the presence of 0.1 nM 17-beta-estradiol (AID 1259244); note: nearly all actives have a fitted effect of over 50% in size
Chain of Estrogen receptor (Homo sapiens) (P03372 whole entry, looked up): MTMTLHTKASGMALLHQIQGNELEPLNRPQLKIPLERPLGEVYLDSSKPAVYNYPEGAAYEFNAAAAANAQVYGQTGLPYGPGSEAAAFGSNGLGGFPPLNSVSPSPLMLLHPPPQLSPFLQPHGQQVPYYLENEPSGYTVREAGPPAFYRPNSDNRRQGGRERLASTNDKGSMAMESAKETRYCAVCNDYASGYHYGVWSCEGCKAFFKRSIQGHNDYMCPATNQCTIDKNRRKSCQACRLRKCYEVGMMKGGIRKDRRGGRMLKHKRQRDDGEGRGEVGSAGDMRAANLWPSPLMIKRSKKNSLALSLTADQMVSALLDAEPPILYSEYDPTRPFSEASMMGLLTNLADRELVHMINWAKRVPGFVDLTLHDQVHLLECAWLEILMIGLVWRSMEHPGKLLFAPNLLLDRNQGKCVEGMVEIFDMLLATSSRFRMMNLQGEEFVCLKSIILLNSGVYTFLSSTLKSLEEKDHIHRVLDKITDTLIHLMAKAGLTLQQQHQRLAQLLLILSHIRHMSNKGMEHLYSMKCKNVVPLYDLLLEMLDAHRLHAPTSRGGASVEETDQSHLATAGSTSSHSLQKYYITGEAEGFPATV
Method in brief: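 Reporter is a stably transfected luciferase under four estrogen responsive elements in VM7Luc4E2 cells expressing native full-length ER-alpha; inhibition of 0.1 nM (final) 17beta-estradiol-driven signal over 22 h is read by luminescence.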

[20] = qHTS RealTime-Glo MT Cell Viability Assay in HepG2 cells - 16 hour (AID 1224885); note: nearly all actives have a fitted effect of over 50% in size
Method in brief: as §3
% is set by controls: 0 for no effect and ±100 for the full control effect.

CC(C)C1=CC2=CC[C@@H]3[C@](C)(CCC[C@@]3(C)C(=O)O)[C@H]2CC1
inactive: Potency [1] | Potency [2] | Potency [3] | Potency [4] | Potency [5] | Potency [6] | Potency [7] | Potency [8] | Potency [9] | outcome [10] | outcome [11] | Potency [12] | outcome [13] | Potency [14] | Potency [15] | Potency [16]

COC(C)CCO (stereo not given)
inactive: Potency [1] | Potency [2] | Potency [3] | Potency [4] | Potency [5] | Potency [6] | Potency [7] | Potency [8] | Potency [9] | outcome [10] | Potency [17] | Potency [12] | outcome [13] | Potency [14] | Potency [15] | Potency [18] | Potency [16]

CCCCCCn1c(=O)c2c(ncn2C)n(C)c1=O
inactive: Potency [1] | Potency [2] | Potency [3] | Potency [4] | Potency [5] | Potency [6] | Potency [7] | Potency [8] | Potency [9] | outcome [10] | Potency [17] | Potency [19] | Potency [12] | outcome [13] | Potency [14] | Potency [15] | Potency [16]

COc1ccc(S(=O)(=O)Nc2nnc(CC(C)C)s2)cc1
inactive: Potency [1] | Potency [2] | Potency [3] | outcome [20] | Potency [6] | Potency [7] | Potency [8] | Potency [9] | outcome [10] | outcome [11] | Potency [12] | outcome [13] | Potency [14] | Potency [15] | Potency [18] | Potency [16]

CCOC(=O)c1ccccc1O
inactive: Potency [1] | Potency [2] | Potency [3] | Potency [4] | Potency [5] | Potency [6] | Potency [7] | Potency [8] | Potency [9] | outcome [10] | outcome [11] | Potency [12] | outcome [13] | Potency [14] | Potency [15] | Potency [18]

CCCNC(C)C(=O)Nc1c(C)csc1C(=O)OC (stereo not given)
inactive: Potency [1] | Potency [2] | Potency [3] | Potency [4] | Potency [5] | Potency [7] | Potency [8] | Potency [9] | outcome [10] | Potency [19] | outcome [11] | Potency [12] | outcome [13] | Potency [14] | Potency [15] | Potency [18] | Potency [16]

O=C(O)CN(CCN(CC(=O)O)CC(=O)O)CCN(CC(=O)O)CC(=O)O
inactive: cytotoxicity [1] 20.5% [at 15.8 µM] | cytotoxicity increase [2] 22% [at 15.8 µM] | cytotoxicity increase [3] 18.1% [at 15.8 µM] | activity change, negative = cytotoxic [20] -0.409% [at 15.8 µM] | activity change, negative = cytotoxicity [7] -4.51% [at 15.8 µM] | cytotoxicity increase [8] 26.9% [at 15.8 µM] | activity change, negative = cytotoxicity [9] -1.86% [at 19 µM] | viability change, negative = cytotoxic [10] 3.41% [at 19 µM] | outcome [11] | activity change, negative = inhibition [12] 3.25% [at 19 µM] | activity change, negative = cytotoxicity [13] 3.61% [at 19 µM] | viability change, negative = cytotoxic [14] -18.4% [at 19 µM] | viability change, negative = cytotoxic [15] -7.04% [at 19 µM] | activity change [18] 0.166% [at 18.9 µM, stronger effect = higher value] | activity change, negative = inhibition [16] -28.7% [at 19 µM]

Oc1ccccc1C=NCc1ccccc1
inactive: Potency [1] | Potency [2] | Potency [3] | Potency [4] | Potency [7] | Potency [8] | Potency [9] | outcome [10] | outcome [11] | Potency [12] | outcome [13] | Potency [14] | Potency [15] | Potency [18] | Potency [16]

Cc1nc(-c2ccccn2)ncc1C(=O)Nn1cc(C)c2cc(F)ccc21
active: Potency [4] 1.55 µM | Potency [5] 1.95 µM
inactive: Potency [1] | Potency [2] | Potency [3] | Potency [6] | Potency [7] | Potency [8] | Potency [9] | outcome [10] | Potency [12] | outcome [13] | Potency [14] | Potency [15] | Potency [18]

CC(C)(C)C1CCCCC1=O (stereo not given)
inactive: Potency [1] | Potency [2] | Potency [3] | outcome [20] | Potency [5] | Potency [7] | Potency [8] | Potency [9] | outcome [10] | Potency [19] | Potency [12] | outcome [13] | Potency [14] | Potency [15] | Potency [18] | Potency [16]

C[C@@H](N)C(=O)O
inactive: Potency [1] | Potency [2] | Potency [3] | outcome [20] | Potency [6] | Potency [7] | Potency [8] | Potency [9] | outcome [10] | Potency [17] | outcome [11] | Potency [12] | outcome [13] | Potency [14] | Potency [15] | Potency [18]
active: Potency [16] 21.1 µM

CN1CCN(c2c(F)cc3c(=O)c(C(=O)O)cn4c3c2SCC4)CC1
inactive: Potency [1] | Potency [2] | Potency [3] | Potency [4] | Potency [5] | Potency [6] | Potency [7] | Potency [8] | Potency [9] | outcome [10] | Potency [19] | outcome [11] | Potency [12] | outcome [13] | Potency [14] | Potency [15] | Potency [18] | Potency [16]

CCCNC(C)(C)COC(=O)c1ccccc1
inactive: Potency [1] | Potency [2] | Potency [3] | Potency [4] | Potency [5] | Potency [6] | Potency [7] | Potency [8] | Potency [9] | outcome [10] | outcome [11] | Potency [12] | outcome [13] | Potency [14] | Potency [15] | Potency [18] | Potency [16]

COc1cc(C)ccc1C(C)C
inactive: Potency [1] | Potency [2] | Potency [3] | outcome [20] | Potency [6] | Potency [7] | Potency [8] | Potency [9] | outcome [10] | Potency [19] | Potency [12] | outcome [13] | Potency [14] | Potency [15] | Potency [18] | Potency [16]

O=C(O)C(=O)Cc1c[nH]c2ccccc12
inactive: Potency [1] | Potency [2] | Potency [3] | outcome [20] | Potency [5] | Potency [8] | Potency [9] | outcome [10] | Potency [12] | outcome [13] | Potency [14] | Potency [15] | Potency [18] | Potency [16]

N#Cc1ccc(C(c2ccc(C#N)cc2)n2cncn2)cc1
inactive: Potency [1] | Potency [2] | Potency [3] | Potency [4] | Potency [5] | Potency [6] | Potency [7] | Potency [8] | Potency [9] | outcome [10] | Potency [19] | outcome [11] | Potency [12] | outcome [13] | Potency [14] | Potency [15] | Potency [18] | Potency [16]
